Measured values: PubChem BioAssay AID1053188 (Broad Institute, 2014)
Where “and” joins values, the source holds several entries; their conditions need not be identical. Equal entries are not always repeated. The whole screen tested about 83,000 compounds, of which about 780 (0.94%) were called active. Only a selection was taken, and actives are over-represented in it overall. Values without a mark were called inactive.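 How the source made its calls: active means mean inhibition of at least 50% with a set share of replicates also reaching that level; inconclusive means no clear call, values can overlap the other calls; inactive means the rest.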

Test: inhibitors of CD40-induced NF-kB signaling, primary screen, BL2 cells, luciferase reporter, single point (AID 1053188);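 further: 0% = neutral control wells and 100% = IKK inhibitor VII at 50 µM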
Conditions: CD40L-induced, 4 h, hits give high values; at 10 µM unless noted
In the case of `CN(c1nc2ccccc2n2c(-c3ccco3)nnc12)S(=O)(=O)c1ccccc1`, the inhibition is reported as 1.82%. With `Cc1nnc(CN(C)Cc2cn[nH]c2-c2ccc(-c3ccccc3)cc2)o1` the inhibition was -39%. Work on `CC(C)N(C(=O)CN1CCN(S(=O)(=O)c2ccc(Br)s2)CC1)C(C)C` yielded an inhibition of 3.09%. In the case of `COc1ccc(NS(=O)(=O)c2ccc(N3CCOCC3)c(NC(=O)/C=C/C(=O)O)c2)cc1`, the inhibition is reported as 2.43%. For `COc1cccc(NC(=O)COC(=O)c2ccc3ccccc3n2)c1`, the inhibition was -7.67%. With `Cc1cc(C(=O)COC(=O)CNC(=O)c2ccc(F)cc2)c(C)n1Cc1ccco1` the inhibition was 29.3%. Compound `Cc1cc(C)c2nc(N3CCC(C(=O)NCCN4CCOCC4)CC3)sc2c1` has an inhibition of -16.5%. `C[C@H]1CN([C@@H](C)CO)C(=O)CCCn2cc(nn2)CO[C@H]1CN(C)C(=O)Nc1cccc(C(F)(F)F)c1` gave an inhibition of 3.26% [at 25 µM]. With `CN1C(=O)c2cc(NC(=O)c3cccc(F)c3)ccc2OC[C@@H]2O[C@@H](CC(=O)NCC3CCCCC3)CC[C@H]21` the inhibition was 28.6% [at 25 µM] and 23.2% [at 25 µM]. In the case of `COC(=O)CCNc1ccc2c(c1)OCCO2`, the inhibition is reported as 49.8% (active). Work on `O=[N+]([O-])c1cccc(C2=NCCS2)c1` yielded an inhibition of 9.1%. Work on `Cc1ccc(/C([O-])=C(/C(=S)NCc2ccco2)[n+]2ccccc2)cc1[N+](=O)[O-]` yielded an inhibition of 4.58%. `CCN1CCN(c2ccc(S(=O)(=O)N3CCCCC3)cc2NC(=O)c2cccc(NC(C)=O)c2)CC1` showed an inhibition of 1.54%. For `O=C(COC(=O)c1ccccc1)c1ccc2c(c1)OCCO2`, the inhibition was 101% (active). In the case of `CS(=O)(=O)N1[C@@H](C#N)[C@H](c2ccc(C#CC3CCCCC3)cc2)[C@@H]1CO`, the inhibition is reported as -1.7%. Compound `N#C[C@H]1[C@@H](c2ccc(C#CC3CCCC3)cc2)[C@H](CO)N1C(=O)Nc1ccc(F)cc1` has an inhibition of 12%. `CCCNC(=O)c1ccc(Cl)c(Cl)c1` gave an inhibition of 0.458%. `N#C[C@@H]1[C@H](c2ccc(C#Cc3ccccc3F)cc2)[C@H](CO)N1C(=O)C1CCCCC1` showed an inhibition of 6.32%. In the case of `CCOC(=O)c1ccc[n+](CC(=O)Nc2ccccc2OC(F)F)c1`, the inhibition is reported as -5.94%. With `CCn1cc(-c2cc(C(=O)O)on2)c(C)n1` the inhibition was 8.77%. With `O=C(NCC1CCCO1)c1cc2c(s1)CCCC2` (stereo not drawn) the inhibition was -65.3%. For `N#C[C@@H]1[C@H](c2ccc(C#Cc3cccc(F)c3)cc2)[C@@H](CO)N1C(=O)C1CCCC1`, the inhibition was 60.3% (active). `COc1cccc(NC(=O)CN(C)CC(=O)Nc2ccc3c(c2)CCC3)c1` showed an inhibition of 8.15%. In the case of `OCCN1CCN(CCO)C1=S`, the inhibition is reported as 4.32%. In the case of `c1c2c(cc3sc(N4CCCCC4)nc13)OCCO2`, the inhibition is reported as 99.7% (active). Work on `C/C=C/c1ccc(OCC(O)CN2CCCCCCC2)c(OC)c1` (stereo not drawn) yielded an inhibition of 0.219%. For `COc1ccccc1C(=O)NNC(=O)c1ccc(NC(=O)c2ccccc2)cc1`, the inhibition was 11.1%. In the case of `N#C[C@@H]1[C@H](c2ccccc2)[C@H](CO)N1C(=O)CN1CCOCC1`, the inhibition is reported as -6.4% [at 25 µM]. Work on `COCCNC(=O)CSc1nc(N)c(NC(=O)c2ccco2)c(=O)[nH]1` yielded an inhibition of 6.02%. Work on `CC1Cc2ccccc2N1S(=O)(=O)c1cccc(C(=O)NCC(c2ccco2)N2CCCC2)c1` (stereo not drawn) yielded an inhibition of 8.41%. With `O=C(COC(=O)c1ccncc1)Nc1ccc2c(c1)OCO2` the inhibition was -1.31%. Compound `C/C=C/c1cccc(-c2nc(C(=O)NCCN3CCCC3)cc3c2[C@@H](CCO)N([S@](=O)C(C)(C)C)C3)c1` has an inhibition of -2.95%. With `CN(CCOc1ccccc1)C(=O)c1cc(-c2ccco2)nc2ccccc12` the inhibition was 9.58%. For `O=C(Nc1nnc(Cc2ccccc2)s1)c1cnccn1`, the inhibition was -14%. Work on `O=C1COc2c1ccc(O)c2O` yielded an inhibition of 12.2%. `COc1ccc(NC(=O)N2CCCC(c3nc(-c4ccc(F)cc4)no3)C2)cc1` (stereo not drawn) showed an inhibition of -2.8%. With `Cc1ccc(S(=O)(=O)N2CCN(C(=O)COC(=O)CNC(=O)c3ccc(C(C)(C)C)cc3)CC2)c(C)c1` the inhibition was -31.5%. In the case of `CCc1ccc(C(=O)C(C)OC(=O)CN2C(=O)NC3(CCCC3)C2=O)cc1` (stereo not drawn), the inhibition is reported as -8.47%. For `O=C(Oc1ccc(-c2nc(-c3ccccn3)no2)cc1)c1ccccc1`, the inhibition was 49.6% (active). In the case of `CCOC(=O)COc1nc(C)cc(C(F)(F)F)c1C#N`, the inhibition is reported as 7.91%. For `CN(CC(=O)Nc1ccc(OC(F)(F)F)cc1)C(=O)C1CCC1`, the inhibition was -5.45%. Work on `O=C([C@@H]1[C@@H](CO)[C@@H]2Cn3c(ccc(C4=CCCCC4)c3=O)[C@H]1N2Cc1nccs1)N1CCCCC1` yielded an inhibition of -4.97% [at 25 µM]. For `O=C(COC(=O)c1ccc(Oc2ccccc2)cc1)Nc1nnc(-c2ccccc2)o1`, the inhibition was -10.4%. With `O=C(c1cc(-c2ccco2)nc2ccccc12)N(Cc1nnc(-c2ccc(Cl)cc2)o1)C1CC1` the inhibition was 50.6% (active). With `Cc1noc(C)c1S(=O)(=O)Nc1ccc2c(c1)C(=O)N([C@@H](C)CO)C[C@@H](C)[C@H](CN(C)C(=O)Nc1cccc3ccccc13)OCCCC[C@H](C)O2` the inhibition was 8.4% [at 25 µM]. For `CC1CCCN(C(=O)c2cc(-c3ccco3)nc3ccccc23)C1` (stereo not drawn), the inhibition was -1.36%. Work on `CCC(=O)N1CC2(CCN(Cc3ccc(Cl)cc3)CC2)c2c(n(C)c3cc(OC)ccc23)[C@@H]1CO` yielded an inhibition of 4.53% [at 25 µM]. `Cc1nnc2sc(-c3ccco3)nn12` showed an inhibition of 4.37%. `O=C(Nc1ccc(N2CCOCC2)cc1)c1cccc(S(=O)(=O)N2CCOCC2)c1` showed an inhibition of 14.5%. `O=C(Nc1nnc(C2CC2)s1)c1ccccn1` showed an inhibition of 12.5%. With `O=C(O)C(c1cccs1)C1(O)CCCCC1` (stereo not drawn) the inhibition was 6.28%. In the case of `Cn1c(N)cc(-c2ccc(F)cc2)c(C#N)c1=O`, the inhibition is reported as 4.59%. Compound `O=C(Nc1cccc(-c2cscn2)c1)C1CCN(Cc2ccsc2)CC1` has an inhibition of -0.734%. `N#C[C@@H]1[C@H](c2ccccc2-c2ccccc2)[C@H](CO)N1c1ncc(-c2ccccc2)s1` gave an inhibition of -4.27% [at 25 µM]. In the case of `N#C[C@@H]1[C@@H](c2ccc(C#Cc3cccc(F)c3)cc2)[C@H](CO)N1C(=O)C1CCOCC1`, the inhibition is reported as -15.7% [at 25 µM]. For `O=C(NC1CC1)c1ccc(-c2ccccc2)cc1`, the inhibition was -88.4%. In the case of `COc1ccc(NC(=O)c2cc3nc(-c4ccccc4)cc(C)n3n2)cc1OC`, the inhibition is reported as -3.33%. `CC(C)C#Cc1ccc([C@@H]2[C@@H](C#N)N(C(=O)C3CC3)[C@@H]2CO)cc1` showed an inhibition of 3.05% [at 25 µM]. In the case of `C[C@@H]1CC=CC[C@@H](c2ccccc2)NC(=O)[C@H](C)N(C)C(=O)c2ccccc2O1` (mixture of isomers), the inhibition is reported as 8.95% [at 25 µM]. Compound `COc1cc(C(=O)Nc2ncccc2C)ccc1OCC(=O)N1CCOCC1` has an inhibition of 6.83%. With `COc1cc(OC)cc(C(=O)N[C@H](C(=O)NNC(=O)c2ccc(Br)cc2)C(C)C)c1` the inhibition was -11.4%. Compound `Cc1cc2ccccc2n1CCC(=O)O` has an inhibition of 4.73%. In the case of `CCN1CC(CN(C)Cc2nc(-c3ccc(Cl)cc3)no2)CC1=O` (stereo not drawn), the inhibition is reported as 2.41%. With `O=C(Nc1ccc2c(c1)OCCO2)C1CCCC1` the inhibition was 97.3% (active). For `C[C@@H]1CC=CC[C@H](c2ccc(F)cc2)NC(=O)[C@@H](Cc2ccccc2)N(C)C(=O)c2ccccc2O1` (mixture of isomers), the inhibition was 53.9% [at 25 µM] (active). Work on `O=C(NC(=O)c1ccccc1)NC(=O)c1ccccc1` yielded an inhibition of -13.8%. Compound `COC(=O)c1sc(NC(=O)COC(=O)C2CCC2)c(C(=O)OC)c1C` has an inhibition of 2.99%. For `N#C[C@@H]1[C@H](c2ccc(C#CC3CCCCC3)cc2)[C@@H](CO)N1S(=O)(=O)c1ccccc1`, the inhibition was 51.3% (active). In the case of `COc1cc(C(=O)CCc2ccc3c(c2)OCO3)cc(OC)c1OC`, the inhibition is reported as 1.79%. With `Cc1cc(C(=O)OC(C)C(=O)NC2CCCCC2C)c(C)o1` (stereo not drawn) the inhibition was 16.2%. Work on `CCOc1cc(C(=O)N(Cc2ccccc2)c2ccc(C)cc2)ccc1OCC(=O)N1CCOCC1` yielded an inhibition of -0.92%. Work on `CCN(Cc1ccccc1)S(=O)(=O)c1cc2c3c(c1)CCN3C(=O)CC2` yielded an inhibition of 12.8%. `COc1ccc2c(C)cc(SCC(=O)NCC3CCCO3)nc2c1` (stereo not drawn) showed an inhibition of 1.77%. `CCCn1c(N)c(C(=O)CSc2nc3ccccc3c(=O)n2-c2ccc(OC)cc2)c(=O)[nH]c1=O` showed an inhibition of -0.2%. For `Cc1ccc(-c2ccccc2[C@H]2[C@@H](C#N)N(c3ncc(-c4ccccc4)s3)[C@@H]2CO)cc1`, the inhibition was 50.1% [at 25 µM] (active). In the case of `Cn1c(-c2ccco2)nc2cc3ccccc3cc21`, the inhibition is reported as 50.6% (active). Work on `O=C(COc1ccccc1)Nc1ccc(C(=O)N2CCCC2)cc1` yielded an inhibition of -10.1%. With `CC1CCCC(NC(=O)c2cc(S(=O)(=O)N3CCCCC3)ccc2Cl)C1C` (stereo not drawn) the inhibition was 6.89%. In the case of `Cc1ccc(/C=C/C(=O)OCC(=O)NCc2ccc(Cl)cc2)o1`, the inhibition is reported as 50.7% (active). Work on `COc1ccc(CNC(=O)CN2CCC(n3nnc4cc(F)ccc43)CC2)cc1` yielded an inhibition of -0.322%. Compound `Cc1cccc(-c2ccccc2[C@@H]2[C@H](C#N)N(c3ncc(-c4ccccc4)s3)[C@H]2CO)c1` has an inhibition of -6.41% [at 25 µM]. For `Cc1noc(C)c1S(=O)(=O)Nc1ccc2c(c1)C(=O)N([C@@H](C)CO)C[C@H](C)[C@@H](CN(C)C(=O)Nc1cccc3ccccc13)OCCCC[C@H](C)O2`, the inhibition was 48% [at 25 µM] (active). `CCC1CCC2(CC1)NC(=O)N(CC(=O)Nc1ccc(OC)cc1)C2=O` (stereo not drawn) gave an inhibition of -0.377%. In the case of `Cc1cnc(NC(=O)c2ccccn2)s1`, the inhibition is reported as 48.8% (active). `O=C(COC(=O)c1ccc(F)cc1)Nc1ccc2c(c1)OCO2` gave an inhibition of -50.8%. `Cc1ccc(NC(=O)c2ccco2)cc1` gave an inhibition of -36.5%. `O=C(NCCc1ccc(F)cc1)c1ccc(S(=O)(=O)N2CCCCC2)cc1` gave an inhibition of -1.19%. In the case of `CCOc1ccc(C(=O)CCN2CCOCC2)cc1`, the inhibition is reported as 3.31%.
